Records with an inconclusive call do not appear. Active and inactive are the calls of the source. Unless noted, calls come from the whole dose curve; as a rule, active = well fitted inhibition curve with a large enough effect; inconclusive = small, poorly fitted or top-dose-only effect; inactive = no such curve, though single readings can be large or run the other way.

System in the first experiment: not listed separately
The experiment is described as follows: Primary qHTS for inhibitors of nuclear receptor binding SET domain protein 2 (NSD2) in an RCH-ACV wild type WT cells (2C) (AID 1645877). For activity change, negative = cell killing: % is set by controls: 0 for no effect and ±100 for the full control effect. Note: nearly all actives have a fitted effect of over 70% in size. As to conditions: RCH-ACV (leukaemia line) NSD2 WT (2C) viability, CellTiter-Glo, 72 h; series mostly up to 44.9 µM; activity change, negative = cell killing: at the top concentration.
For `CN(C)C(=O)C(O)C(Cc1ccccc1)NC(=O)c1cc2cc(Cl)ccc2[nH]1` (configuration not stated), the “activity change, negative = cell killing” value is -20.2% (inactive).

With `O=C(N[C@H](Cc1ccccc1)C(=O)O)c1sc2cc(F)ccc2c1Cl`, the “activity change, negative = cell killing” value is 4.95% (inactive).

With `CS(=O)(=O)c1ccccc1N1CCN(c2nc3c(c(=O)[nH]2)CSCC3)CC1`, the “outcome” value was “inactive”.

In the case of `On1ncc(C2CCNCC2)c1-c1cccc(-c2ccccc2)c1`, the “activity change, negative = cell killing” value is -19.6% (inactive).

As to `O=C(NCC(=O)N1CCCC1)Nc1ccc2ccccc2c1`, the “activity change, negative = cell killing” value was -2.61% (inactive).

The target in another experiment is Catechol O-methyltransferase (Homo sapiens) (UniProt P21964). The experiment is described as follows: Confirmatory Screen for Target Class Profiling of Small Molecule Inhibitors of Methyltransferases (AID 1745852; calls by dose curve; note: potency is the fitted concentration of half-maximal effect; for activity change, negative = inhibition: % is set by controls: 0 for no effect and ±100 for the full control effect). As to conditions: MTase-Glo luminescence, SAH detection, recombinant enzyme; measured here: COMT max response; stronger effect = lower value.
Catechol O-methyltransferase (Homo sapiens), sequence (P21964 whole entry, looked up): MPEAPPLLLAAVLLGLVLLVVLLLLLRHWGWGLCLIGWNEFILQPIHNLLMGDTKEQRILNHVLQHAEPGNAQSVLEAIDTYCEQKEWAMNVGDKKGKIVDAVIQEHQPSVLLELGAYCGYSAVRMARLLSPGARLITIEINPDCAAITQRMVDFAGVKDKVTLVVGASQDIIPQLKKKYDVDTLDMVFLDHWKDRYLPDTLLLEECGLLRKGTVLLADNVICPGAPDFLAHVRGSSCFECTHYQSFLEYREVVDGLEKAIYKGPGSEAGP
As to `C=Cc1cc2oc(-c3ccc(O)c(F)c3)nc2cc1O`, the activity was -57%.

As for `CC(C)c1cc2c(c(O)c1O)[C@@]13CCCC(C)(C)C1[C@@H](O)[C@@H]2OC3=O` (some centres not stated), the activity is -82.4%.

With `O=C(NCC(=O)N1CCCC1)Nc1ccc2ccccc2c1`, the activity came to 1.31%.

The target of the next experiment is Guanidinoacetate N-methyltransferase (Homo sapiens) (UniProt Q14353). The experiment is described as above. As to conditions: MTase-Glo luminescence, SAH detection, recombinant enzyme; activity change, negative = inhibition: at 57.3 µM (top of the series) unless noted.
`C=Cc1cc2oc(-c3ccc(O)c(F)c3)nc2cc1O`: the Potency was 30.4 µM (active).

`CC(C)c1cc2c(c(O)c1O)[C@@]13CCCC(C)(C)C1[C@@H](O)[C@@H]2OC3=O` (some centres not stated): the activity change, negative = inhibition was -4.37%.

As for `O=C(NCC(=O)N1CCCC1)Nc1ccc2ccccc2c1`, the activity change, negative = inhibition was -10.4%.

For a further experiment, the target named is Nicotinamide N-methyltransferase (Homo sapiens) (UniProt P40261). The description is as above. Conditions: MTase-Glo luminescence, SAH detection, recombinant enzyme; measured here: NNMT max response; stronger effect = lower value.
Nicotinamide N-methyltransferase (Homo sapiens), sequence (P40261 whole entry, looked up): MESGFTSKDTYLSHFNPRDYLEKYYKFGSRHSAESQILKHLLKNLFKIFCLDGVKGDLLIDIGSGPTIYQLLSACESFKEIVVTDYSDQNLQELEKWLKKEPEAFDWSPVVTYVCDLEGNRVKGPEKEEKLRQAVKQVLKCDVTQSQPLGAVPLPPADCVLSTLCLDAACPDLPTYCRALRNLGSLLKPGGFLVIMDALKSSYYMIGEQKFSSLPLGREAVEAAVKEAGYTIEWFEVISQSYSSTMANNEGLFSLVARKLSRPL
For the molecule `C=Cc1cc2oc(-c3ccc(O)c(F)c3)nc2cc1O`, the activity was -39.5%.

As to `CC(C)c1cc2c(c(O)c1O)[C@@]13CCCC(C)(C)C1[C@@H](O)[C@@H]2OC3=O` (some centres not stated), the activity is -4.78%.

Turning to `O=C(NCC(=O)N1CCCC1)Nc1ccc2ccccc2c1`, the activity is -23%.

The next experiment deals with Phenylethanolamine N-methyltransferase (Homo sapiens) (UniProt P11086). Described as above. As to conditions: MTase-Glo luminescence, SAH detection, recombinant enzyme; measured here: PNMT max response; stronger effect = lower value.
Phenylethanolamine N-methyltransferase (Homo sapiens), sequence (P11086 whole entry, looked up): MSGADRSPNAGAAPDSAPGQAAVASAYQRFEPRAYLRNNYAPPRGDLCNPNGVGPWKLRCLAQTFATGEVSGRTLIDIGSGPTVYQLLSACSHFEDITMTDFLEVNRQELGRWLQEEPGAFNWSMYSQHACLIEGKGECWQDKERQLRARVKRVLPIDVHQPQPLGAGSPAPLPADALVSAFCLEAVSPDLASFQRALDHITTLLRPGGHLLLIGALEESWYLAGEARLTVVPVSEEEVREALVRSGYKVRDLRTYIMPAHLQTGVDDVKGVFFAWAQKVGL
On to `C=Cc1cc2oc(-c3ccc(O)c(F)c3)nc2cc1O`, for which the activity is -56.3%.

On to `CC(C)c1cc2c(c(O)c1O)[C@@]13CCCC(C)(C)C1[C@@H](O)[C@@H]2OC3=O` (some centres not stated), for which the activity is -0.254%.

For `O=C(NCC(=O)N1CCCC1)Nc1ccc2ccccc2c1`, the activity was -8.32%.
